MT1-MMP txn act: activates MT1-MMP transcription | HT1080 MT1-MMP promoter luciferase reporter, luminescence, overnight; stronger effect = higher value | activation factor at 10 µM | actives 0.16% (n = 86,000);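 active = activation factor of at least 2 for MT1-MMP transcription at 10 µM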
Smad3 FoxH1 inh: Smad3 (human) transcription factor binding inhibition; P84022; TR-FRET Smad3/Dy647-FoxH1 peptide binding, europium anti-His; inhibition, % at 25 µM; actives 0.29% (n = 88,000);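 active = compounds that reduce the energy-transfer binding signal between the protein and its labelled peptide by more than half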;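 note: 0% = Smad3 plus labelled peptide maximal FRET and 100% = peptide-only background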
ERa coact inh: blocks coactivator binding to human estrogen receptor alpha | inhibition, % at 25.6 µM | actives 1.7% (n = 86,000) | TR-FRET ER-alpha LBD / SRC-1 peptide, estradiol-bound; in the data active = inhibition above about 50%;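 note: 0% = receptor plus peptide control and 100% = peptide only without receptor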
ERb coact inh: ER-beta (human) coactivator binding inhibition. Q92731. TR-FRET ER-beta LBD / SRC1-Cy5 peptide binding; receptor agonist-loaded with 1 µM estradiol. inhibition, % at 25.6 µM. actives 1.3% (n = 86,000). AID 633;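 active = compounds whose percent inhibition of the receptor-coactivator binding signal exceeds about 50% in the single-dose screen, limit read from the data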;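 note: 0% = receptor plus peptide wells without compound and 100% = peptide-only wells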
Target sequence (Q92731 whole entry, looked up, the tested form may be a part): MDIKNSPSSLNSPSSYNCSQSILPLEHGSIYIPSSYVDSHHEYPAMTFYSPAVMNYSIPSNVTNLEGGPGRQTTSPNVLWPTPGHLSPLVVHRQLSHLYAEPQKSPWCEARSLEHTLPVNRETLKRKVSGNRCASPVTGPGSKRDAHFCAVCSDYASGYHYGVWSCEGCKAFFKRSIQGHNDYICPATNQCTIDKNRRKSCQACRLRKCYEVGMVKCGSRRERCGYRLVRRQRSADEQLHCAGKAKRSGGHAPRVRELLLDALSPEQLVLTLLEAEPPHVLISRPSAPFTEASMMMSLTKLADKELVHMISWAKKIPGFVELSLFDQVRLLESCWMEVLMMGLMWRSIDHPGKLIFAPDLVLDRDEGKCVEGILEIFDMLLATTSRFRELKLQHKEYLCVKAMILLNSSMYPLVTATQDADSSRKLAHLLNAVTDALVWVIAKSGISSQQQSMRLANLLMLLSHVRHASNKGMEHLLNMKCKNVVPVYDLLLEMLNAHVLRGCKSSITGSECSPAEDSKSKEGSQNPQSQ
Candida biofilm: kills Candida albicans biofilms | C. albicans biofilm + clotrimazole, Alamar Blue | inhibition, % at 6 µM | actives 0.14% (n = 85,000) | AID 834;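 active = inhibition above 20%; inactive = inhibition below 20%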;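 note: preformed 24 hr biofilms exposed to compound for 48 hr; 0% = biofilm without compound and 100% = blank killed by clotrimazole plus chlorhexidine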
ERa coact pot: enhances coactivator binding to human estrogen receptor alpha; actives 1.3% (n = 86,000); P03372; TR-FRET ERalpha-LBD/SRC-Cy5 coactivator binding, 2 h; 100 = basal binding, no effect; AID 639; coactivator binding (% of control), % at 25.6 µM; in the data active = activity above about 200%;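 note: binding measured in presence of low estradiol as agonist stimulus; 0% = peptide alone without receptor and 100% = receptor with peptide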
* hit, by the source's call; [ ] = remark or other dose. Rows were chosen to be rich in hits. Some 3.8% of all compounds tested hit in one or more screens of this group.

CCOC(=O)Cc1csc(SCC(=O)Nc2sc3c(c2C(N)=O)CCC3)n1 was read as MT1-MMP txn act 1, Smad3 FoxH1 inh 4, ERa coact inh 92*[fluorescence artefact?], ERb coact inh 82*[fluorescence artefact?], Candida biofilm 9 and ERa coact pot 61.
For COc1ccccc1-c1ccc(NC2CCCC2)nn1 the results were MT1-MMP txn act 2.1*, Smad3 FoxH1 inh 3, ERa coact inh 14, ERb coact inh 23, Candida biofilm 7 and ERa coact pot 81.
`CC[C@H]1C2=C3C(CC[C@H]4C(OCc5ccc(F)cc5C(F)(F)F)OC[C@](C)([C@@H]34)N(C(=O)OC(C)(C)C)C2)C(COC(C)=O)C1COC(C)=O` (some centres not stated) gave MT1-MMP txn act 1.2.
`O=C(Nc1nccs1)c1ccc2nccnc2c1` gave MT1-MMP txn act 1.3, Smad3 FoxH1 inh 8, ERa coact inh 40, ERb coact inh 60*, Candida biofilm 6 and ERa coact pot 43.
CCc1nc(SCC(=O)Nc2c(C)nn(C)c2C)c2cnn(-c3ccccc3)c2n1 was read as MT1-MMP txn act 1.2, Smad3 FoxH1 inh 6, ERa coact inh 48, ERb coact inh 16, Candida biofilm 5 and ERa coact pot 93.
For Cn1c(CCNC(=O)c2ccco2)nc2cc(NC(=O)C3CCCCC3)ccc21 the results were MT1-MMP txn act 1.4, Smad3 FoxH1 inh -4, ERa coact inh 4, ERb coact inh -6, Candida biofilm 6 and ERa coact pot 123.
COc1ccc(C(O)c2nccn2Cc2ccccc2)cc1OC (configuration not stated) was read as MT1-MMP txn act 1, Smad3 FoxH1 inh -1, ERa coact inh -5, ERb coact inh -15, Candida biofilm 2 and ERa coact pot 108.
For CCc1nnc(NC(=O)CSc2nnc(-c3ccc(S(=O)(=O)N(CC)CC)cc3)n2CC)s1 the results were MT1-MMP txn act 1.2, Smad3 FoxH1 inh 5, ERa coact inh 26, ERb coact inh 13, Candida biofilm 1 and ERa coact pot 90.
COCCNS(=O)(=O)c1ccc2c(c1)C(=O)c1cc(S(=O)(=O)NCCOC)ccc1-2 was read as Smad3 FoxH1 inh -10, ERa coact inh -1, ERb coact inh 55*[fluorescence artefact?], Candida biofilm 0 and ERa coact pot 78.
Screening Nc1ccc(S(=O)(=O)c2ccc(NC(=O)c3cccnc3)cc2)cc1 returned Smad3 FoxH1 inh 57*.
For Cc1nn(-c2ccccc2)c2sc(C(=O)n3cccn3)cc12 the results were MT1-MMP txn act 1.4, Smad3 FoxH1 inh 3, ERa coact inh 15, ERb coact inh 8, Candida biofilm 6 and ERa coact pot 100.
For CCc1nc(SCC(=O)Nc2cc(C)on2)c2c(C)c(C)sc2n1 the results were MT1-MMP txn act 1, Smad3 FoxH1 inh -17, ERa coact inh 9, ERb coact inh 27, Candida biofilm 5 and ERa coact pot 234*[fluorescence artefact?].
`c1ccc(/C(=N\Nc2nc3ccccc3s2)c2ccccn2)cc1` gave Smad3 FoxH1 inh 20.
Screening COC(=O)[C@@]1(Cc2ccccc2)[C@H]2c3cc(C(=O)N(C)C)n(Cc4ccsc4Br)c3C[C@H]2CN1C(=O)c1ccccc1 returned MT1-MMP txn act 1.2.
For CC(=O)Nc1nc2n(n1)C(c1ccc(Cl)cc1)C=C(C)N2 (configuration not stated) the results were MT1-MMP txn act 1.1, Smad3 FoxH1 inh 63*, ERa coact inh 9, ERb coact inh 7, Candida biofilm 3 and ERa coact pot 98.
CCOc1cccc(C(=O)Nc2ccc(N(CC)CC)cc2)c1 was read as MT1-MMP txn act 1.2, Smad3 FoxH1 inh 21, ERa coact inh 7, ERb coact inh 15, Candida biofilm 1 and ERa coact pot 79.
For COc1ccc2nc3oc(C(=O)Nc4ccc(OC)c(OC)c4)cc3cc2c1 the results were MT1-MMP txn act 1, Smad3 FoxH1 inh 42, ERa coact inh 63*[fluorescence artefact?], ERb coact inh 41, Candida biofilm 4 and ERa coact pot 108.
For COC(=O)c1ccc2c(=O)n(CCCCCC(=O)NCc3ccc4c(c3)OCO4)c(=O)[nH]c2c1 the results were MT1-MMP txn act 1.2, Smad3 FoxH1 inh 2, ERa coact inh 88*, ERb coact inh 43, Candida biofilm 4 and ERa coact pot 78.
For Cc1nn(-c2ccccc2)c2sc(C(=O)c3c(N)n(C)c(=O)n(C)c3=O)cc12 the results were MT1-MMP txn act 1, Smad3 FoxH1 inh 8, ERa coact inh -11, ERb coact inh 13, Candida biofilm 4 and ERa coact pot 550*.
COc1cccc(-n2c(SCC(=O)Nc3cc(C)on3)nc3c([nH]c4ccccc43)c2=O)c1 was read as MT1-MMP txn act 1.3, Smad3 FoxH1 inh 28, ERa coact inh 21, ERb coact inh 10, Candida biofilm 7 and ERa coact pot 110.
Screening CCCCCOc1ccccc1C(=O)NCC(=O)O returned MT1-MMP txn act 1, Smad3 FoxH1 inh -6, ERa coact inh -3, ERb coact inh 79*[fluorescence artefact?], Candida biofilm 7 and ERa coact pot 119.
N#Cc1c(-c2ccco2)cc(-c2cccnc2)nc1N was read as MT1-MMP txn act 1, Smad3 FoxH1 inh 6, ERa coact inh 48, ERb coact inh 37, Candida biofilm 1 and ERa coact pot 73.
For Cc1ccc(N2CC(C(N)=O)CC2=O)cc1 (configuration not stated) the results were MT1-MMP txn act 1.2, Smad3 FoxH1 inh 51*, ERa coact inh -1, ERb coact inh 2, Candida biofilm 2 and ERa coact pot 99.
Cc1cc(N2CCOCC2)nc2ccc(Cc3ccc4nc(N5CCOCC5)cc(C)c4c3)cc12 was read as Smad3 FoxH1 inh 13.
CCOc1ccc(C(=O)N2CCN=C2SC)cc1OCC was read as MT1-MMP txn act 1.1, Smad3 FoxH1 inh 18, ERa coact inh 0, ERb coact inh -5, Candida biofilm 0 and ERa coact pot 100.
CCOC(=O)N1CCN(C(=O)CS(=O)(=O)c2cn(Cc3ccccc3Cl)c3ccccc23)CC1 was read as Smad3 FoxH1 inh 4, ERa coact inh 6, ERb coact inh 2, Candida biofilm 6 and ERa coact pot 94.
CCOC(=O)c1cnc(N(C)C)nc1SC(=N)N was read as Smad3 FoxH1 inh 16.
For N#Cc1c(C(F)(F)F)cc(-c2ccccc2)nc1SCc1nc(N)nc(N2CCOCC2)n1 the results were MT1-MMP txn act 1.2, Smad3 FoxH1 inh 3, ERa coact inh 62*, ERb coact inh 49, Candida biofilm -7 and ERa coact pot 362*[fluorescence artefact?].
COCCCNc1nc2c([nH]1)c(=O)[nH]c(=O)n2C was read as MT1-MMP txn act 1.2, Smad3 FoxH1 inh 1, ERa coact inh -8, ERb coact inh 52*, Candida biofilm 2 and ERa coact pot 159.
`O=C(CSc1nc2sc3c(c2c(=O)n1Cc1ccco1)CCC3)N1CCc2ccccc21` gave MT1-MMP txn act 1, Smad3 FoxH1 inh -43, ERa coact inh 36, ERb coact inh 36, Candida biofilm 4 and ERa coact pot 344*.
For Cc1cc(C)n2nc(C(=O)OCC(=O)c3cc(C)n(C)c3C)nc2n1 the results were MT1-MMP txn act 1.2, Smad3 FoxH1 inh 9, ERa coact inh 40, ERb coact inh 51*[fluorescence artefact?], Candida biofilm 11 and ERa coact pot 63.

Assay outcomes: PubChem BioAssay, several laboratories
